# Compound activity (PubChem BioAssay)
# Abeta yeast res – A-beta toxicity reversal in yeast; yeast expressing A-beta42, growth rescue, OD600, 48 h; response scale: 0% DMSO, 100% iron-clioquinol control; Potency, µM (series often up to 46.1 µM), most hits filed as activators; 0.063% of 410,000 active; AID 1347071; note: nearly all actives have a fitted effect of over 55% in size
#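 Yeast growth medium received pinned compounds, then yeast cells expressing toxic A-beta were added; plates incubated at 30 C for 48 hr. Growth read as absorbance at 600 nm, normalized to DMSO and equimolar FeCl3 plus clioquinol controls.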
# TDP43 rescue – TDP-43 toxicity inhibition in yeast; 1.8% of 410,000 active; TDP-43 expressing yeast growth rescue, BacTiter-Glo, 24 h; Potency, µM (titrated, usually from 46.1 µM), for inactives: top-dose growth rescue (activation), actives largely listed as activators; note: % of control where 0% means no effect; nearly all actives have a fitted effect of over 50% in size
#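 Yeast expressing TDP-43 (pregrown in raffinose, seeded at OD600=0.02 in galactose medium) exposed to compounds 24 hr at 30 deg C. Growth read by BacTiter-Glo luminescence; rescue of toxicity appears as increased signal.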
# FUS yeast rescue – rescues growth of FUS-expressing yeast. S. cerevisiae FUS-expressing, growth rescue, OD600, 24 h. Potency, µM (series often up to 76.6 µM), usual class: activators. 0.24% of 390,000 active;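 note: plate controls were DMSO vehicle for no effect and reference control for full effect; nearly all actives have a fitted effect of over 55% in size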
#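 FUS-expressing yeast, raffinose-pregrown, induced in 2% galactose minimal medium at OD 0.005; compounds in a dilution series, 24hr at 30C. Growth restoration read as absorbance at 600 nm. CP55940 positive control, DMSO negative.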
# aSyn rescue – rescues yeast growth from alpha-synuclein toxicity; Yeast expressing alpha-synuclein, growth rescue, BacTiter-Glo, 24 h; Potency, µM (top dose mostly 46.1 µM), for inactives: at the top dose growth rescue (activation), hits mostly activators; 0.14% of 370,000 active; AID 652106; note: % of control where 0% means no effect; nearly all actives have a fitted effect of over 65% in size
#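 Rescue of yeast growth: cells expressing toxic alpha-synuclein, induced in galactose at OD600 0.02, incubated with compound 24 h at 30 C. ATP luminescence quantified growth; inhibitors of toxicity appear as activators.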
# * hit, by the source's call; i = inactive; ? = inconclusive; / = not tested or not shown; ! = not confirmed by another sample; [ ] = another dose, or the depositor's remark. Rows were chosen to be rich in hits. Some 2.1% of all compounds tested hit in one or more screens of this group. Calls come from the whole dose curve; as a rule, active = well fitted curve in the direction sought with a large enough effect; inconclusive = small, poorly fitted or top-dose-only effect, or another doubt; inactive = no such curve, though single readings can be large; an effect the other way counts as inactive or inconclusive. Potency is the fitted concentration of half-maximal effect.
SMILES,Abeta yeast res,TDP43 rescue,FUS yeast rescue,aSyn rescue
CCOC(=O)CNC(c1ccccc1)c1cc(Br)ccc1NC(=O)CCN1CCOCC1 (stereo not drawn),i,22µM*,i,-7%
O=C(COC(=O)/C=C/c1ccc(Cl)cc1)NC1CCCCCC1,i,11%,i,-1%
O=C(c1cccc(S(=O)(=O)N2CCCCC2)c1)N1CCc2ccccc21,i,-7%,2.8µM*,4%
COc1cc(OC)cc(C(=O)Nc2ccc(Nc3ccccc3)cc2)c1,i,-18%,25µM*,9%
COc1ccccc1CNC(=O)C(Cc1ccccc1)NS(=O)(=O)c1ccc2c(c1)CCN2C(C)=O (stereo not drawn),i,0%,?,/
Cc1cc(N/N=C/c2ccc(O)c(C)c2O)nc(-c2ccccc2O)n1,i,10µM*,i,-9%
COc1ccc(Oc2nnnn2-c2ccccc2)cc1,i,11µM*,i,-6%
COc1ccc(CCC(=O)NC2CC(=O)N(c3ccc(OC)cc3)C2)cc1 (stereo not drawn),i,18%,i,/
CCOc1cc(OCC)cc(C(=O)NC(=S)Nc2cccc(C(F)(F)F)c2)c1,i,9%,/,-21%
O=C(Oc1ccc(Cl)cc1)c1ccc(N2CCOCC2)c([N+](=O)[O-])c1,i,-6%,/,1%
Cc1cccc(NC(=O)CSCC(=O)N(C)Cc2ccc(Cl)c(Cl)c2)c1,i,25µM*,i,14%
CC(C)C1OC2c3cccc4cccc(c34)C2N1c1ccccc1 (stereo not drawn),i,13µM*,i,0%
COc1ccccc1N1CCN(C(=O)/C=C/c2ccc3c(c2)OCO3)CC1,i,?,i,5%
COc1ccc(-c2csc(C(C)(O)c3ccncc3)n2)cc1OC (stereo not drawn),i,14%,i,-11%
COc1ccc(S(=O)(=O)NCC(c2cccs2)S(=O)(=O)c2ccccc2)cc1OC (stereo not drawn),i,3.2µM*,i,/
COc1ccc2c(c1)CCC/C2=N/OC(=O)c1ccccc1OC,i,16µM*,i,-10%
O=C(CCl)N(c1ccccc1)c1ccccc1,i,18µM*,i,12%
Cc1ccc(C(=O)Nc2nnc(S(=O)(=O)N(C)Cc3ccc(F)cc3)s2)cc1,i,13%,i,/
O=C(Nc1ccc(-c2nc3cccnc3s2)cc1)c1ccco1,i,0%,i,-8%
CCOC(=O)N1CCN(C(=O)C2CCN(S(=O)(=O)c3cc(Cl)ccc3Cl)CC2)CC1,i,11µM*,?,15%
COc1ccc(Nc2oc(COc3ccc(Cl)cc3)nc2C#N)cc1,i,28µM*,i,9%
COc1cc2c(cc1OC)C(c1ccc(Cl)cc1)N(c1cccc(C#N)c1)C(=O)C2 (stereo not drawn),i,12%,?,/
O=C(NCc1ccco1)c1cc([N+](=O)[O-])ccc1N1CCCCC1,i,14µM*,i,0%
CS(=O)(=O)N1C[C@]2(c3ccccc3)CC1Cc1ccccc12,/,/,i,/
COc1ccccc1Cc1c(-c2ccco2)nc2c(C)cc(Br)cn12,i,?,i,-71%
SMILES,Abeta yeast res,TDP43 rescue,FUS yeast rescue,aSyn rescue
CCN(CC)CCOC(=O)c1ccc(NC(=O)Cn2ncc3c([nH]c4ccc(C)cc43)c2=O)cc1,i,4%,i,/
CC(=O)CCc1ccc(Oc2nc(-c3cccnc3)nc3ccccc23)cc1,i,14µM*,i,9%
CCOC(=O)[C@@]12CCCC3=C1N(CCC3)C(=O)[C@H]2CC(=O)N1CCN(C(=O)c2ccco2)CC1,/,/,i,/
COc1ccccc1NS(=O)(=O)c1ccc(Br)s1,i,11µM*,i,22%
COc1ccccc1C(=O)n1nc(-c2ccccc2)nc1NCc1ccc(Cl)cc1,i,16%,i,-1%
O=C(NCc1ccc(F)cc1)c1ccc(CSc2nc3ccncc3n2Cc2ccc(F)cc2)cc1,i,18%,i,/
CCC1CCCCN1C(=O)n1ncc(C(O)(c2ccccc2)c2ccccc2)n1 (stereo not drawn),/,/,i,/
COc1ccc(OC)c(NC(=O)C2C3CCC(C3=C(C)C)C2C(=O)O)c1 (stereo not drawn),i,16µM*,i,3%
COC(=O)c1cc2sc(C)cc2n1CC(=O)Nc1cccc(SC)c1,i,2%,i,/
COc1cc(/C=N/NC(=S)NC2CC3CCC2C3)ccc1O (stereo not drawn),11µM*,22µM*,i,-9%
CC(=O)CC[C@@H]1CC[C@]2(CCCN(C(=O)C(C)(C)C)C2)O1,/,/,i,/
Cc1ccc(S(=O)(=O)N2CCN(c3ncnc4scc(-c5ccccc5)c34)CC2)cc1,i,16%,/,9%
O=C(COC(=O)/C=C/c1cccc(Cl)c1)NC1CCCC1,i,13µM*,i,-3%[1.84 µM]
COc1ccc(NC(=O)Nc2cccc3c2O[C@H](CN(C)C(=O)Nc2ccc(OC)cc2)[C@@H](C)CN([C@H](C)CO)C3=O)cc1,i,3%,32µM*,1%
Nc1nc(N)c2c(Oc3ccc(F)cc3)cccc2n1,/,/,/,8%
O=C(NCc1ccc(F)cc1)C(c1ccccc1)c1ccccc1,i,24%,i,-1%
CCCOc1ccc(CCC(=O)O)cc1,i,14µM*,i,1%
Cc1ccc(-c2nc(CS(=O)CC(=O)N3CCN(c4ccc(F)cc4)CC3)c(C)o2)cc1 (stereo not drawn),i,?,i,0%
COc1ccc(-c2cn3cccnc3n2)cc1NC(=O)Nc1ccc(Cl)cc1,i,10%,i,/
COc1cccc(-c2sc3ccc(OC)cc3c2C#CC(C)(C)O)c1,i,18µM*,?,-21%
CCCCc1c(-c2cccc(F)c2)ncn1CCc1ccccc1OC,i,0%,i,5%
CN(C)C(=O)c1ccc(NC(=O)c2ccc(-c3ccc(Cl)cc3)o2)cc1,i,?,/,-8%
Cc1ccc(NC(=S)NCc2ccccc2)cc1C,i,13µM*,i,12%
Cc1ccccc1-c1cccc([C@@H]2C[C@H]3[C@H](CON3C)CN2Cc2cc(Cl)cc(Cl)c2)c1,i,20µM*,i,-1%
Cc1ccccc1C(=O)Nc1sc2c(c1C(=O)N1CCCCC1)CCC(C)C2 (stereo not drawn),i,18µM*,i,/
Cc1cc(C)c(Cn2cnc(-c3ccc([N+](=O)[O-])cc3)c2)c(C)c1,i,-11%,i,-4%
CCCSc1nnc(Sc2nnnn2-c2ccccc2)s1,i,18µM*,i,0%
Cc1ccccc1NCc1ccc([N+](=O)[O-])s1,i,11µM*,i,12%
N/C(=N\OC(=O)c1ccc2c(c1)OCO2)c1cccc(Br)c1,i,6.3µM*,i,-38%
CCOc1ccccc1NC(=O)C(=O)Nc1ccc2nc3n(c(=O)c2c1)CCCCC3,i,23%,i,/
